Assay outcomes as filed in PubChem BioAssay.
HepG2 viability: counter-screen for TGF-b inhibitors: cytotoxicity in HepG2 cells. 0.76% of 410,000 active. HepG2 CAGA-GFP viability, ATP luminescence, 18 h. AID 588856. Potency, µM (highest dose often 46.1 µM), most hits filed as cytotoxic
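CellTiter-Glo luminescence gave cytotoxicity after 18 hours at 37 degrees C. The cells were HepG2 CAGA-GFP in 1% FBS DMEM, stimulated with 500 pg/mL TGF-beta after compound addition. %Activity was normalised to no-cell wells (complete cell-killing) and DMSO (no toxicity), and curves were fitted and classified.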
TDP1 block: blocks human tyrosyl-DNA phosphodiesterase 1; Q9NUW8; recombinant TDP1, AlphaScreen DNA substrate cleavage; Potency, µM (highest dose often 130 µM), hits mostly inhibitors; 0.28% of 350,000 active; AID 485290; further: nearly all actives have a fitted effect of over 40% in size
Target sequence (Q9NUW8 whole entry, looked up): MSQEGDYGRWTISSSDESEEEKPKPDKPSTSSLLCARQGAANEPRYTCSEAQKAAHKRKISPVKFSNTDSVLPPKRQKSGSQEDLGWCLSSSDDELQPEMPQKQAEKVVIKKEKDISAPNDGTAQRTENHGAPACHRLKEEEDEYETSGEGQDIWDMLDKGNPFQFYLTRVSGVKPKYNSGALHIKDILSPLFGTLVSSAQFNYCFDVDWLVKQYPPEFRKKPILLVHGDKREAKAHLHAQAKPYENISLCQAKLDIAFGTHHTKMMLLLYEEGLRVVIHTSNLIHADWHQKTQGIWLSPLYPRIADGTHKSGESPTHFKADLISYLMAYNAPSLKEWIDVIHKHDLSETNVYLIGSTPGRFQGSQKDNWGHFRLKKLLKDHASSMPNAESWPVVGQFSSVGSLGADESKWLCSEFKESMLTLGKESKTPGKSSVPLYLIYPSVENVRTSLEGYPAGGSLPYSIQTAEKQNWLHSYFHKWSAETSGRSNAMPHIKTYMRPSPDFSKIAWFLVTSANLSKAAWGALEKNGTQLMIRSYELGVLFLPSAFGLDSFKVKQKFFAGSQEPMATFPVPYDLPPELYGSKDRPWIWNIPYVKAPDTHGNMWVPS
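Signal: AlphaScreen proximity between streptavidin donor and anti-FITC acceptor beads on intact substrate. Reaction: Tdp1 1 nM, substrate 15 nM final, 5 min RT after 15 min compound preincubation.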
TGFb inhibitor: inhibitors of TGF-b signaling | Potency, µM (highest dose often 46.1 µM), actives largely listed as inhibitors | AID 588855 | HepG2 CAGA-GFP TGF-b/SMAD3 reporter, GFP fluorescence, 18 h; TGF-beta stimulated, 500 pg/mL final | 1.2% of 410,000 active; further: nearly all actives have a fitted effect of over 65% in size
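HEPG2 CAGA-GFP, 1000 cells/well; 2 h settle, 37 C; cpd via pin tool; TGF-b 500 pg/mL final; 18 h, 37 C; GFP imaging ex488/em500-530; %Activity normalised to -TGF-b and +DMSO controls; CRC fit, curve class.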
IL1B secr inh: inhibitors of inflammasome signaling (IL-1 beta secretion); activity change, % at 57.5 µM; THP-1 LPS/ATP IL-1B secretion, AlphaLISA, 16 h; hits give low values; AID 743279; 4.7% of 360,000 active; in the data active means activity change below about -50%; inconclusive means mostly about -30% to -49%
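THP-1 cells pretreated 1 hr with compounds (up to 57.5 uM final), then stimulated with LPS (250 ng/mL final) plus ATP (1.25 mM final); secreted IL-1B measured by AlphaLISA after 16 hr, decreased signal indicating inhibition.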
DT40 TDP1 no CPT: qHTS for Inhibitors of human tyrosyl-DNA phosphodiesterase 1 (TDP1): qHTS in cells in absence of CPT | DT40 Tdp1-/- hTDP1 cells, no CPT, ATP luminescence, 48 h | Potency, µM (series often up to 46.2 µM), actives largely listed as inhibitors | 15% of 420,000 active; further: nearly all actives have a fitted effect of over 55% in size
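Chicken DT40 Tdp1-/- cells stably complemented with human TDP1 were seeded at 400 cells/well with DMSO in place of 20 nM camptothecin. After compound pinning, cells grew at least 48 hr at 37 °C; viability read by CellTiter-Glo luminescence.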
TDP1 cell CPT: growth inhibition of DT40 Tdp1-/-;hTDP1 cells with camptothecin (screen for TDP1 inhibitors) | Potency, µM (doses to about 46.2 µM), most hits filed as inhibitors | chicken DT40 Tdp1-/-;hTDP1 cells + 20 nM CPT, ATP luminescence, 48 h | AID 686979 | 12% of 420,000 active; further: nearly all actives have a fitted effect of over 55% in size
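Chicken DT40 Tdp1-/- cells complemented with human TDP1, 400 cells/well, exposed to compounds plus 20 nM camptothecin for at least 48 h at 37 C; viability read as ATP content by CellTiter-Glo luminescence.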
Numbers stand for hits; - = inactive; ? = inconclusive; . = not tested or not shown; [ ] = another dose, or the depositor's remark. The list is not random: actives were taken first. Their share in the collection is about 18%. Unless noted, the call rests on the fitted dose curve; in most records, active means well fitted curve in the direction sought with a large enough effect; inconclusive means small, poorly fitted or top-dose-only effect, or another doubt; inactive means no such curve, though single readings can be large; an effect the other way counts as inactive or inconclusive.

SMILES | HepG2 viability | TDP1 block | TGFb inhibitor | IL1B secr inh | DT40 TDP1 no CPT | TDP1 cell CPT
O=c1c2c([nH]c3ccc(Br)cc13)CCCC2 | - | - | - | - | ? | 23µM
CC(=O)N(C1=C(N)C(=O)c2ccccc2C1=O)c1ccccc1 | - | . | ? | - | 13µM | 23µM
Nc1nc2c(s1)CCc1c-2cnn1-c1ccccc1 | - | - | 18µM | - | 13µM | 15µM
CC(=O)c1cccc(NC(=O)C(C)n2c(=O)cc(-c3ccccc3)c3c(C)nn(C)c32)c1 (centres undefined) | - | - | - | . | ? | ?
COc1cc(O)c(C(=O)/C=C/c2ccc(O)c(OC)c2)c(OC)c1 | . | 10µM | . | . | ? | ?
CC(C)CC(=O)Nc1nc(=S)ss1 | - | - | - | - | 10µM | ?
O=[N+]([O-])c1ccc(Cl)c(/C=N/N2CCN(Cc3ccccc3Cl)CC2)c1 | - | - | - | - | 21µM | ?
CCCCN(CCCC)CCCNC(=O)c1cc(-c2ccc(Cl)s2)nc2ccccc12 | - | - | ? | . | 15µM | 13µM
CC(=C\C(=O)O)/C(=C/c1ccc(C)o1)C(=O)O | - | . | ? | - | 21µM | 15µM
Cc1cc(-c2ccc(S(=O)(=O)Nc3ccccc3C)cc2)on1 | - | - | ? | . | 4.61µM | 5.17µM
O=C1CCCN1CCCNc1nc2c(S(=O)(=O)c3ccc(Br)cc3)nnn2c2ccccc12 | - | - | - | - | - | ?
O=C(Nc1ccc(OC(F)(F)F)cc1)c1ccc(S(=O)(=O)N2CCOCC2)o1 | - | - | - | -51 | 16µM | ?
CCNS(=O)(=O)c1ccc(C)cc1 | . | - | . | . | . | .
O=C1NC(=O)C(Cc2ccccc2F)(C2CCN(Cc3cccn3-c3cccnc3)CC2)N1 (centres undefined) | . | . | . | . | - | -
O=C(O)C1CCN(S(=O)(=O)c2ccc(N3CCCC3C(=O)O)c([N+](=O)[O-])c2)CC1 (centres undefined) | - | - | - | - | - | -
COc1cc(-c2cc(-c3nnco3)c3ccccc3n2)cc(OC)c1OC | - | - | - | ? | 7.3µM | ?
COc1ccccc1N1CCN(C(c2ccccc2)c2nnc(-c3ccccc3Cl)o2)CC1 (centres undefined) | - | - | ? | . | ? | 29.1µM
Cn1c(N)c(C(=O)CCl)c(=O)n(Cc2ccccc2)c1=O | - | - | - | -97 | 5.8µM | 2.3µM
CCOC(=O)c1ccccc1NC(=O)c1sc2nc3n(c(=O)c2c1C)CCCCC3 | - | - | - | . | - | -
CON(C)C(=O)CCN(Cc1ccccc1)C(=O)OC(C)(C)C | - | - | ? | - | ? | ?
COc1ccccc1N1CCN(C(=O)CSc2nc3ccccc3nc2Cc2ccc(F)cc2)CC1 | - | - | - | . | ? | ?
OCC[C@H]1C[C@@H](O)[C@H](O)[C@@]2(Cc3ccccc3O2)O1 | - | - | - | - | - | -
COc1ccccc1-c1cncc(NC(C)=O)n1 | - | . | - | - | - | -
CCCCN(C(=O)Cc1coc2cc(C)c(C)cc12)c1c(N)n(Cc2ccccc2)c(=O)[nH]c1=O | - | - | - | - | - | -
Cc1ccc2onc(CC(=O)N(C)c3ccccc3)c2c1 | - | - | - | . | ? | ?
SMILES | HepG2 viability | TDP1 block | TGFb inhibitor | IL1B secr inh | DT40 TDP1 no CPT | TDP1 cell CPT
COc1ccc(CN2CCC3CC2c2cc(-c4cccc(C)c4)ccc23)cc1 (centres undefined) | - | . | - | - | 15µM | 21µM
COc1cc(/C=C/C(=O)c2ccc3c(c2)OCCO3)cc(OC)c1OC | - | . | ? | -94.2 | ? | ?
CC(C)c1ccc2[nH]c(O)c(N=NC(=S)NCCc3ccccc3)c2c1 | - | - | ? | - | 8.2µM | 18.4µM
COc1cc(-c2noc(-c3ccc(NC4CCCC4)c([N+](=O)[O-])c3)n2)cc(OC)c1OC | - | - | - | . | - | -
CCOc1ccc(-c2nnc(SCC(=O)Nc3cccc(C#N)c3)o2)cc1 | - | - | ? | . | ? | ?
CC1(C(=O)NCc2cccc(C(F)(F)F)c2)CCN1C1Cc2ccccc2C1 (centres undefined) | - | . | - | - | 21µM | ?
CCOc1ccc(NC(=O)c2c(NC(=O)c3ccncc3)sc3c2CCC(C(C)(C)C)C3)cc1 (centres undefined) | - | . | - | . | 21µM | ?
C/C(=N\NC(=O)C(=O)Nc1ccc(C)cc1)c1ccncc1 | - | - | - | - | 9.2µM | ?
CN(c1cccc(NC(=O)c2ccc(Cl)c(S(=O)(=O)N3CCOCC3)c2)c1)S(C)(=O)=O | - | - | - | - | 12µM | ?
Cn1c(=O)cc(SCC(=O)NCc2ccc(F)cc2)c2cc(Cl)ccc21 | - | - | - | . | 13µM | 7.31µM
CC1(C)COC2(OC1)C(=O)Nc1ccccc12 | - | - | - | - | - | -
CCN1CC(CCN2CCOCC2)C(c2ccccc2)(c2ccccc2)C1=O (centres undefined) | . | . | . | . | - | -
Cc1ccc2cccc(O)c2n1 | - | . | ? | . | 7.1µM | 7.1µM
CC(O)(c1ccccc1)[N+]1(CC(=O)c2ccccc2)C=CC=C1 (centres undefined) | - | . | - | . | - | -
O=C(NCc1cccc2ccsc12)c1cccs1 | - | - | - | - | ? | ?
Cn1cccc1/C=N/NC(=O)CSc1nc2ccccc2[nH]1 | - | - | - | - | - | -
COc1ccc(Cl)cc1NC(=S)N1CC(C)OC(C)C1 (centres undefined) | - | - | - | - | - | -
CCOC(=O)C1(Cc2ccccc2C)CCCN(S(=O)(=O)CC)C1 (centres undefined) | - | . | - | - | 23.1µM | ?
S=c1sc2c(N3CCN(Cc4ccccc4)CC3)ncnc2n1-c1ccccc1 | - | - | - | - | 23µM | 16µM
O=C(COCc1cc(-c2cccs2)on1)N1CCN(c2cccc(Cl)c2)CC1 | - | - | - | . | 12µM | 23µM
CCN(CC)C(=O)N1c2ccccc2Sc2ccccc21 | - | . | - | - | ? | ?
O=C1CCC(C(=O)N2CCOCC2)CN1Cc1ccc(Cl)cc1 (centres undefined) | - | - | - | - | - | -
